In PubChem BioAssay AID602413 (Johns Hopkins Ion Channel Center, 2012):
The campaign covered roughly 1,200 compounds. About 150 (12%) were called active.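 The calls were made as follows: active = ratio at least 3 SD above the weak peptide control, stable starting fluorescence, no direct agonism earlier; inactive = the rest.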 The list is a sample of the results.

molecular target: Mas-related G-protein coupled receptor member X1 (Homo sapiens) (UniProt Q96LB2); experiment: allosteric enhancers of human MrgX1 signaling – HEK293 cells, Fluo-4 calcium flux, confirmation (AID 602413); details: MrgX1-HEK293, Fluo-4 calcium fluorescence, FDSS, at 10 µM; stronger effect = higher value;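 also: compound followed by low BAM8-22 agonist challenge near EC20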
Sequence (Q96LB2 whole entry, looked up): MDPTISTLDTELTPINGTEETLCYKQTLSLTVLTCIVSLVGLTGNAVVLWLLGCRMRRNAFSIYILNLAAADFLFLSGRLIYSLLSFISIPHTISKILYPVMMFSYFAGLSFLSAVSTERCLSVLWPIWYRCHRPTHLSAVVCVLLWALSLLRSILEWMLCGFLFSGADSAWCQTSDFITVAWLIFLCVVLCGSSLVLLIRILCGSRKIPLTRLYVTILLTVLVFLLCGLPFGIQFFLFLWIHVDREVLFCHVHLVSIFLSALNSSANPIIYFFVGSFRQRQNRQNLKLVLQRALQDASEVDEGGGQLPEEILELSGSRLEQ

Activation (ratio percentage), inactive:
COc1ccc(NC(=O)c2cc(-c3ccc(C)o3)nc3ccccc23)cc1
CCOc1ccc(NC(=O)N2CC=C(n3c(=O)[nH]c4ccccc43)CC2)cc1
Fc1cccc(Cl)c1COc1ccc(-c2nnco2)cc1
Cc1ccc(OC(=O)c2cc3ccccc3o2)cc1
Cc1ccc(-n2cnc3ncnc(-c4ccccc4)c32)cc1
COC(=O)Cc1cc(=O)n(-c2nc3ccccc3s2)[nH]1
Brc1ccccc1C1Nc2cccc3cccc(c23)N1
Cc1c(C(=O)N2CCN(c3ccc(F)cc3)CC2)oc2c1C(=O)CCC2
Cc1occc1C(=O)Nc1nnc(-c2ccncc2)s1
OCCn1c(-c2ccccc2)csc1=Nc1ccccc1
Cc1nn(C(=O)c2ccoc2C)c(N)c1-c1ccccc1
Cc1ccc2c(C)c(C(=O)N(C)CCC3CCCCO3)oc2c1C (stereo not drawn)
Cc1nc2ccccc2cc1OCc1ccc(F)cc1
Cc1nonc1C1CCCN1Cc1nc(-c2ccc(F)cc2F)oc1C (stereo not drawn)
O=C(Oc1ccc(C(=S)N2CCOCC2)cc1)c1ccc(F)cc1
O=C(COC(=O)c1ccc(NS(=O)(=O)c2cccs2)cc1O)Nc1ccc(F)cc1
Cc1c(C(=O)N2CCCc3ccccc32)sc2nc(-c3ccccc3)cn12
O=C1C(Cc2ccc(O)cc2)NC(=S)N1Cc1ccccc1 (stereo not drawn)
CCc1ccc(N(CC(=O)Nc2sc3c(c2C(=O)OC)CCCC3)S(C)(=O)=O)cc1
COc1cccc(-c2cnc(OC(C)(C)C)nc2OC(C)(C)C)c1
CCOC(=O)N1CCN(C(=O)COCc2cc(-c3ccc4c(c3)OCO4)on2)CC1
COc1ccc(C2SCCN2S(=O)(=O)c2ccccc2)cc1OC (stereo not drawn)
CC(C)CC(=O)N/C(N)=N/c1nc2ccccc2s1
CCN(c1cccc(C)c1)S(=O)(=O)c1ccc(-c2coc(C)n2)cc1

Activation (ratio percentage), active:
COc1cc(C)c(C)cc1S(=O)(=O)N1CCCc2ccccc21 12.4%
O=C(Nc1ccccc1N1CCCCC1)c1ccc2nccnc2c1 11.5%
Cc1cccc(NC(=O)C(C)N2C(=O)C3C4CC(C(Br)C4Br)C3C2=O)c1 (stereo not drawn) 11.6%
Cc1ccc(S(=O)(=O)N(C)c2nc3ccccc3n3c(C(C)C)nnc23)cc1 27.8%
